Measurements as given in PubChem BioAssay AID938 (National Center for Advancing Translational Sciences (NCATS), 2007).
Where “and” joins values, the source holds several entries; their conditions need not be identical. Identical values can stand only once. Out of some 73,000 compounds screened, about 1,800 (2.5%) were called active. Roughly 13% stayed inconclusive and do not appear here. The sample holds actives, similar compounds and a random draw of the others, so the mix is not that of the screen. Calls follow the shape of the dose curve; as a rule, active = well fitted activation curve with a large enough effect; inconclusive = small, poorly fitted or top-dose-only effect; inactive = no such curve, though single readings can be large or run the other way. Where a structure was tested more than once in an assay, its records may differ in their call.

Assay: qHTS Assay for Agonists of the Thyroid Stimulating Hormone Receptor: Activators of Intracellular cAMP Concentrations in Parental HEK 293; also: nearly all actives have a fitted effect of over 55% in size; as to activation: % of control where 0% means no effect
Settings: parental HEK293 CNG cAMP sensor, membrane potential fluorescence; series mostly up to 57.1 µM; activation: at the top concentration
Source text: NIH Chemical Genomics Center [NCGC]
NIH Molecular Libraries Screening Centers Network [MLSCN]
PI Name: Dr. Marvin Gershengorn
This cell based assay utilized a cyclic nucleotide gated ion channel (CNG) as a biosensor for cAMP induction. HEK 293 cells stably expressing the modified CNG were purchased from BD biosciences (http://www.atto.com/products/actone/features_benefits.shtml) . Stimulation of cAMP production causes the CNG to open and subsequent membrane depolarization to occur. A fluorescent membrane potential dye (BD biosciences) was utilized to detect cAMP stimulation in cells.
The cells were maintained in DMEM medium (Invitrogen) containing 10 % FBS (Hyclone), 100 units/ml Penicillin, 100 ug/ml Streptomycin (Invitrogen), and 250 ug/ml Geneticin (Invitrogen) and 1 ug/ml Puromycin (Invitrogen) at 37C in 5% CO2. This assay was used as a counterscreen to "qHTS Assay for Agonists of the Thyroid Stimulating Hormone Receptor", to control for compounds signaling through endogenous receptors and other targets of HEK 293 cells.
NCGC Assay Protocol Summary:
High Throughput Screening. Freshly passaged cells were dispensed into 1536-well assay plates at 4 ul/well in DMEM containing phenol red (Invitrogen), 10% FCS (Hyclone), and 100 units/ml Penicillin, 100 ug/ml Streptomycin (Invitrogen) and incubated at 37 C with 5% CO2 for 20 to 36 hrs before the robotic screening. The screen was initiated by addition of 4 ul/well membrane potential dye containing 100 uM RO 20-1724 (Sigma Aldrich), followed by 60 min incubation at room temperature to allow for dye equilibration across the cell membrane. 23 nl/well compound or control was then added to the assay plates, which were incubated for additional 30 min before reading a Envision fluorescence plate reader (Perkin Elmer) in bottom-read mode for fluorescence intensity (emission at 590 nm).
Keywords: cAMP, CNG Ion Channel, quantitative high throughput screening, qHTS, HTS, probe identification, CNG, cAMP, cyclic nucleotide gated ion channel PubChem
Potency is read from the fitted curve at half-maximal effect.

Q: Which “activation” value does the source give for `O=[N+]([O-])c1ccc(Cl)c(Cl)c1` here?
A: Its value is 11.3% (inactive).

Q: With `CCCCC#N` as the compound, how does the “activation” value read?
A: Its value is 8.65% (inactive).

Q: Which “activation” value does the source give for `CC(C)CC(C)Nc1ccc(Nc2ccccc2)cc1` (stereo not given) here?
A: The value was -10.5% (inactive).

Q: Which Potency does the source give for `ClC(Cl)(Cl)c1ccccc1` here?
A: The Potency was “inactive”.

Q: With `COc1ccc(C2NCc3ccc4c(c3-n3cccc32)OCO4)cc1OC` (stereo not given) as the compound, how does the “activation” value read?
A: Its value is 19.3% (inactive).

Q: For `N#CCCCl`, which Potency is on record?
A: Its Potency is “inactive”.

Q: With `c1ccc(C2NCc3ccccc3-n3cccc32)cc1` (stereo not given) as the compound, how does the Potency read?
A: Its Potency is 25.1 µM (active).

Q: Which Potency does the source give for `O=C1C2(Cl)C3(Cl)C4(Cl)C(Cl)(Cl)C5(Cl)C3(Cl)C1(Cl)C5(Cl)C24Cl` (stereo not given) here?
A: Its Potency is “inactive”.

Q: With `C[C@@]1([C@@H](NP(=O)(c2ccccc2)c2ccccc2)c2ccccc2)C[C@H]1CCO` as the compound, how does the Potency read?
A: Its Potency is 15.8 µM (active).

Q: For `NCCc1c[nH]c2ccc(O)cc12`, which Potency is on record?
A: The Potency was “inactive and 31.6 µM (active)”.

Q: Which “activation” value does the source give for `CC(C)(c1ccccc1)c1ccc(O)cc1` here?
A: Its value is 14.7% (inactive).

Q: For `CC(C)(c1ccc(OC[C@@H]2CO2)cc1)c1ccc(OC[C@H]2CO2)cc1`, which “activation” value is on record?
A: The value was 23.3% (inactive).

Q: With `CC(C)(C)C(O)(CCc1ccc(Cl)cc1)Cn1cncn1` (stereo not given) as the compound, how does the “activation” value read?
A: The value was 1.41% (inactive).

Q: Which “activation” value does the source give for `Fc1ccc(C(OCCN2CCN(C/C=C\c3ccccc3)CC2)c2ccc(F)cc2)cc1` here?
A: Its value is -30.9% (inactive).

Q: With `C/C(CCc1c[nH]c2ccccc12)=N\O` as the compound, how does the “activation” value read?
A: The value was 2.11% (inactive).
